# Source: PubChem BioAssay
# The source made the active and inactive calls.
# Columns and labels:
# [1] = binders of probe aFSTL3 on microarray, primary screen, stem cell growth factor project, biochemical, small-molecule microarray, fluorescence 635/667 (AID 1064); conditions: higher = more signal;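 also: measures binding of the biotinylated anti-FSTL3 antibody to printed compounds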
# [2] = binders from COS7 lysate, DM2A8 probe, primary screen, torsin A project, cell lysate, small-molecule microarray, fluorescence 635/667 (AID 1065); conditions: higher = more signal, COS7 lysate expressing mutant human TOR1A
# [3] = binders of probe aFGF2 on microarray, primary screen, stem cell growth factor project, biochemical, small-molecule microarray, fluorescence 635/667 (AID 1067); conditions: higher = more signal;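 also: measures binding of biotinylated aFGF2 protein to printed compounds on slides; z-score merges feature fluorescence and signal-to-noise across triplicate slides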
# [4] = binders of probe aFGF10 on microarray, primary screen, stem cell growth factor project, biochemical, small-molecule microarray, fluorescence 635/667 (AID 1071); conditions: higher = more signal;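 also: score merges 667 nm spot intensity and signal to noise from triplicate slides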
# [5] = target: Neurogenic locus notch homolog protein 2 (Homo sapiens) (UniProt Q04721); assay: Notch2 binders on small-molecule microarrays, primary screen, biochemical, small-molecule microarray, 635 nm fluorescence, stem cell growth factors (AID 1073); conditions: Notch2 binding, higher = more signal
# Neurogenic locus notch homolog protein 2 (Homo sapiens), sequence (Q04721 whole entry, looked up, canonical isoform): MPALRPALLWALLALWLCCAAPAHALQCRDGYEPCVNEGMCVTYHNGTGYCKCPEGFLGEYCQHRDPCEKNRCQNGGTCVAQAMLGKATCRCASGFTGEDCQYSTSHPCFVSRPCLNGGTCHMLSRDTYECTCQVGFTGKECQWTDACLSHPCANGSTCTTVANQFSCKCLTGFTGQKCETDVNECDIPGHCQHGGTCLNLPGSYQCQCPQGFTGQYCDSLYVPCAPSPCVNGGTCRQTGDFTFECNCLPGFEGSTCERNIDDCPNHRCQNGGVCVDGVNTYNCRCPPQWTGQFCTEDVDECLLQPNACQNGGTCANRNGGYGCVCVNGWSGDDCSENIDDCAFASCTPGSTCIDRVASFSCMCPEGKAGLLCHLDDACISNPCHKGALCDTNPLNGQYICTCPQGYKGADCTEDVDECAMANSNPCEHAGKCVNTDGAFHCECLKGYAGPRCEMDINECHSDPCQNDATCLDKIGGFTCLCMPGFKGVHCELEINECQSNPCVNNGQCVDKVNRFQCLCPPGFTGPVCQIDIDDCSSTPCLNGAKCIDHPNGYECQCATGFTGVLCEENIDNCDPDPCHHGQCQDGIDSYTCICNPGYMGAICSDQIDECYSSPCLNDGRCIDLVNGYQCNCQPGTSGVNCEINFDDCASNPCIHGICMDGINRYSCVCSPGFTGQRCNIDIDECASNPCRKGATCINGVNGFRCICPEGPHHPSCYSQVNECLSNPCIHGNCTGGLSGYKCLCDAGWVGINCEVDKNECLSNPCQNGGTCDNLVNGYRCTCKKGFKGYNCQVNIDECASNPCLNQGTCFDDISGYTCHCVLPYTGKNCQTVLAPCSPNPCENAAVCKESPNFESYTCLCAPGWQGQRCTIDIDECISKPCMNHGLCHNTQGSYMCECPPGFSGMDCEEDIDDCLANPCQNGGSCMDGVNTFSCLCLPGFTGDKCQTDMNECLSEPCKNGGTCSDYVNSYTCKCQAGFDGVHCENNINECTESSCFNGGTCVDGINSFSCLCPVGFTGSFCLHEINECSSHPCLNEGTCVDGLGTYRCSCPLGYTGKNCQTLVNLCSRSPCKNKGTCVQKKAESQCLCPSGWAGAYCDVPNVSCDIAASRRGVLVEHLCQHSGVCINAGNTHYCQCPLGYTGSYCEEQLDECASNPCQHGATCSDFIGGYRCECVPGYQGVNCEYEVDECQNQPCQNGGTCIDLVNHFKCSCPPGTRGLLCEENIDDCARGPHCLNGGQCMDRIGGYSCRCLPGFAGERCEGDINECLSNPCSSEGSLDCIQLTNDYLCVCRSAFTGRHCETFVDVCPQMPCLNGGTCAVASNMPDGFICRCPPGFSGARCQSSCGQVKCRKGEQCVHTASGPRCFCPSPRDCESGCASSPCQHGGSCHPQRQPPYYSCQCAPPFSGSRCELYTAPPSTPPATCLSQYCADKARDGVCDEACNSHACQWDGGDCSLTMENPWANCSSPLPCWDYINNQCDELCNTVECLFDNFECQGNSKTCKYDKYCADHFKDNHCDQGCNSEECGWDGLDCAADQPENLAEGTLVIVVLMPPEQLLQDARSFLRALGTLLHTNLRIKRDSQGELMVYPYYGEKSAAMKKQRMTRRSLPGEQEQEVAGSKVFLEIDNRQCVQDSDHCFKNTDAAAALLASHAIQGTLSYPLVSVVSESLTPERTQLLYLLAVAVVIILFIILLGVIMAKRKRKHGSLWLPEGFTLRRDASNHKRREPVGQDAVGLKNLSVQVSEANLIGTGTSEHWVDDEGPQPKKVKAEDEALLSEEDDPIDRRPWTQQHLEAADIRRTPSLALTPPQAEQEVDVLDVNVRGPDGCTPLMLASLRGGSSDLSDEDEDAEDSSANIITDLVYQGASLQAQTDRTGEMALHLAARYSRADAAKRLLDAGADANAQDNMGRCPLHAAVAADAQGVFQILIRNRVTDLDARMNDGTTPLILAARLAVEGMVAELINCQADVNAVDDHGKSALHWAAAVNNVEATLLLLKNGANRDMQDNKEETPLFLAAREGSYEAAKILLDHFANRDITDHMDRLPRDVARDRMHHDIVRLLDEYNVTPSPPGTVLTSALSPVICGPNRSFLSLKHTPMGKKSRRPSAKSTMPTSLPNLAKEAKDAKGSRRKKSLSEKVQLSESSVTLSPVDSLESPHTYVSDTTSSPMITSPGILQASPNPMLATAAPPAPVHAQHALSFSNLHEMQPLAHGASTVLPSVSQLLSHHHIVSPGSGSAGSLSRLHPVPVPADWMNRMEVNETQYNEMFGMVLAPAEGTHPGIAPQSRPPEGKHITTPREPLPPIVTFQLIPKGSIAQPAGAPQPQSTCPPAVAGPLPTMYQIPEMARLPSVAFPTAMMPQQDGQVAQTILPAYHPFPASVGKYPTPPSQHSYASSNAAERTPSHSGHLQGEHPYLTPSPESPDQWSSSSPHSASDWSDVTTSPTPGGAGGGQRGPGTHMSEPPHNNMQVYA
# [6] = target: Pro-neuregulin-1, membrane-bound isoform (Homo sapiens) (UniProt Q02297); assay: NRG1 binders on small-molecule microarrays, primary screen, psychiatric disease protein project, biochemical, small-molecule microarray, fluorescence 635/667 (AID 1075); conditions: NRG1 binding, 635 nm fluorescence, higher = more signal;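 also: score combines 667 nm spot fluorescence with signal to noise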
# Pro-neuregulin-1, membrane-bound isoform (Homo sapiens), sequence (Q02297 whole entry, looked up, the tested form may be a part, canonical isoform): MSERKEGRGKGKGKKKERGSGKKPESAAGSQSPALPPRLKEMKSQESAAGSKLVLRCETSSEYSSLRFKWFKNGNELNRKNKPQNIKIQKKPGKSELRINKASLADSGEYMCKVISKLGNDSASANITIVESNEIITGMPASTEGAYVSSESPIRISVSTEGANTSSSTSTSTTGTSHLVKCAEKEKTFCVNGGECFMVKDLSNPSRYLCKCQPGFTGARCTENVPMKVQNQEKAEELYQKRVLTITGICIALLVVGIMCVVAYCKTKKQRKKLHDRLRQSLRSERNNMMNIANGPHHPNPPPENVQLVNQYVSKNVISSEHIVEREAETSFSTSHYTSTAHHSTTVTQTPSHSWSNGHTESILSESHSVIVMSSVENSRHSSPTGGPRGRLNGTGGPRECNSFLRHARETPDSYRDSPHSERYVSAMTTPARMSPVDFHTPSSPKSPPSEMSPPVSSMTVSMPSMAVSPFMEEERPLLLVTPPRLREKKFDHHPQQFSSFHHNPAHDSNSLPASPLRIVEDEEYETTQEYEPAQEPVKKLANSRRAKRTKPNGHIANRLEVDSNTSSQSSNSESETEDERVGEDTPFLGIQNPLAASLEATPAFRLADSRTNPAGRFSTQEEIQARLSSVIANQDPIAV
# [7] = system: Neuregulin-1 EGF-like domain; assay: binders of neuregulin-1 EGF-like domain, primary screen, biochemical, small-molecule microarray, 635 nm fluorescence (AID 1081); conditions: small-molecule microarray binding, higher = more signal;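 also: binding of the protein to compounds printed on small-molecule microarray slides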
# [8] = FRG1 promoter luciferase signal modulators, primary screen, FRG1 inhibition for FSHD, cell-based, C2C12 myotubes, firefly/Renilla luciferase, luminescence (AID 1084); conditions: higher = more signal, called active from +8 up or from −8 down
# [9] = binders of probe aFST on microarray, primary screen, stem cell growth factor project, biochemical, small-molecule microarray, fluorescence 635/667 (AID 1086); conditions: higher = more signal;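 also: score merges 667 nm fluorescence with signal-to-noise of each printed compound spot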
# [10] = binders of probe aHhip on microarray, primary screen, stem cell growth factor project, biochemical, small-molecule microarray, fluorescence 635/667 (AID 1087); conditions: higher = more signal;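 also: score merges spot fluorescence at 667nm with spot signal to noise ratio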
# [11] = system: PRMT1 (protein arginine N-methyltransferase 1); assay: PRMT1 binders on small-molecule microarrays, primary screen, biochemical, small-molecule microarray, 635 nm fluorescence (AID 1088); conditions: small-molecule microarray binding, higher = more signal;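 also: binding of Prmt1 protein to compounds spotted on small-molecule microarray slides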
# [12] = yeast growth modulation, basal conditions, primary screen, YJM789 clinical isolate, OD600, 24 h (AID 1089);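 also: growth of clinical yeast isolate S. cerevisiae YJM 789 seeded 1000 cells per well; test concentration not given here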; conditions: S. cerevisiae YJM789 growth, higher = more signal, called active from +8 up or from −8 down
# [13] = fission yeast growth modulation, primary screen, strain 972, OD600, 24 h, no modulator (AID 1090);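 also: basal condition with compound alone and no growth modifier present; test concentration not given here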; conditions: S. pombe 972 growth, higher = more signal, called active from +8 up or from −8 down
# [14] = S. cerevisiae growth modulation with rapamycin, primary screen, strain BY4716, OD600, 96 h (AID 1091); conditions: higher = more signal, called active from +8 up or from −8 down; also: test concentration not given here
# [15] = target: Torsin-1A-interacting protein 2 (Homo sapiens) (UniProt Q8NFQ8); assay: LULL1 binders on small-molecule microarray, primary screen, cell lysate, human LULL1 lysate, 635/667 nm fluorescence (AID 1092); conditions: hLULL1 lysate binding, 635 nm fluorescence, higher = more signal;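 also: probe is lysate of COS7 cells overexpressing human LULL1; score merges per-feature 667 nm fluorescence with signal-to-noise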
# Torsin-1A-interacting protein 2 (Homo sapiens), sequence (Q8NFQ8 whole entry, looked up): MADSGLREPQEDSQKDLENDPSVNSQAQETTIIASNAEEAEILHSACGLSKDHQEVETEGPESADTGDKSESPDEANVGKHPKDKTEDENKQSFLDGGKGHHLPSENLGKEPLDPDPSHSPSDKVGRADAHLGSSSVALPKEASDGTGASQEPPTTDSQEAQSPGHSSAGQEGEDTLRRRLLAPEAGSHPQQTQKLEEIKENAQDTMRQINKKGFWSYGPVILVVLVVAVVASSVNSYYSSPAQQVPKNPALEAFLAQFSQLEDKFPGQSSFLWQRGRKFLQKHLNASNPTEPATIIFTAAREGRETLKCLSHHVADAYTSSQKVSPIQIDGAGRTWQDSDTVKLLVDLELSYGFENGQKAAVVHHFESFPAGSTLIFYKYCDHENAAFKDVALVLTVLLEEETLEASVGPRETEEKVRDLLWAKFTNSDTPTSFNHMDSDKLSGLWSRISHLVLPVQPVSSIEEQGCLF
# [16] = E. coli growth modulation, two-sided OD650, primary screen, E. coli filamentation project, strain DRC41, 24 h (AID 1093); conditions: OD650, 24 h, higher = more signal, called active from +8 up or from −8 down;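 also: MC1000 strain lacking acrAB efflux and sulA so SOS filamentation is blocked; test concentration not given here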
# [17] = small-molecule microarray binders of probe aLefty2, primary screen, biochemical, biotinylated probe, 635/667 nm fluorescence (AID 1094); conditions: higher = more signal;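 also: score merges spot fluorescence near 667 nm with spot signal-to-noise ratio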
# [18] = system: Noggin (protein binding on small-molecule microarray); assay: Noggin binders on small-molecule microarray, primary screen, biochemical, 635/667 nm fluorescence (AID 1095); conditions: 635 nm fluorescence, higher = more signal;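 also: score merges 667 nm feature fluorescence with signal to noise over triplicate slides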
# [19] = target: Neurogenic locus notch homolog protein 3 (Homo sapiens) (UniProt Q9UM47); assay: NOTCH3 binders on small-molecule microarray, primary screen, biochemical, 635/667 nm fluorescence (AID 1096); conditions: NOTCH3 binding, 635 nm fluorescence, higher = more signal
# [20] = small-molecule microarray binders of probe aEGFR, primary screen, biochemical, biotinylated probe, 635/667 nm fluorescence (AID 1097); conditions: higher = more signal;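 also: probe is a biotinylated anti-EGFR antibody binding compounds printed on slides; score combines fluorescence near 667 nm and signal to noise of each spot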
Compound,composite z-score [1],composite z-score [2],composite z-score [3],composite z-score [4],composite z-score [5],composite z-score [6],composite z-score [7],z-score [8],composite z-score [9],composite z-score [10],composite z-score [11],z-score [12],z-score [13],z-score [14],composite z-score [15],z-score [16],composite z-score [17],composite z-score [18],composite z-score [19],composite z-score [20]
CC(C)(C)OC(=O)CC[C@]1(C(=O)NCC(O)CO)N=C(c2ccc(OCCCO)cc2)O[C@H]1c1ccccc1N=[N+]=[N-] (stereo not given in full),0.929,1.34,0.171,0.53,1.02,1.58,1.17,3.99 (inactive),0.967,-0.189,0.98,-0.652 (inactive),-0.0793 (inactive),-0.517 (inactive),3.62,0.821 (inactive),0.595,0.187,0.398,0.0506
COCCCNC(=O)[C@@]1(CCS(=O)(=O)c2ccccc2)COC(c2ccc(OCCCO)cc2)=N1,1.79,1.68,0.0177,0.529,0.874,2.3,1.28,-1.24 (inactive),1.1,-0.0296,1.36,0.134 (inactive),-0.0454 (inactive),-0.403 (inactive),3.67,1.52 (inactive),0.472,0.878,0.56,0.195
CN(C)C(=O)[C@@]1(Cc2ccccc2CN=[N+]=[N-])COC(c2ccc(OCCCO)cc2)=N1,0.695,-0.445,-0.085,-0.0663,0.0696,1.63,1.1,-2.47 (inactive),0.681,-0.134,0.688,-0.352 (inactive),-7.06 (inactive),31.3 (active),2.65,2.21 (inactive),0.0781,-0.543,0.132,-0.152
CN(C)CCCC[C@@H]1NC(=O)[C@H]2C[C@@H](C(=O)O)[C@@H](c3ccc(O)cc3)N2C1=O,3.22,2.34,0.653,1.04,1.64,2.84,1.38,2.42 (inactive),3.29,1.38,1.54,-0.116 (inactive),-1.99 (inactive),0.193 (inactive),4.23,2.11 (inactive),1.55,2.16,1.02,1.33
COc1ccc(C#Cc2ccc3c(c2)[C@]2(C(=O)N3)[C@H](C(=O)O)[C@H]3C(=O)O[C@H](c4ccccc4)[C@H](c4ccccc4)N3[C@@H]2c2ccccc2OCCO)cc1,-1.04,0.485,-0.095,0.991,1.26,0.566,1.07,0.205 (inactive),-0.515,-0.583,1.54,1.79 (inactive),0.549 (inactive),0.705 (inactive),2.2,0.969 (inactive),-0.321,0.597,1.04,0.0458
O=C(NC1CC1)[C@@H]1c2ccccc2C(=O)N(CC23CC4CC(CC(C4)C2)C3)[C@H]1c1ccc(CO)cc1,-0.314,0.179,0.0319,0.581,1.44,0.264,1.29,-3.56 (inactive),0.556,-0.0645,1.53,-0.706 (inactive),-0.682 (inactive),-0.437 (inactive),3.15,-0.103 (inactive),-0.2,1.47,1.02,0.0201
O=C1N(CCS(=O)(=O)c2ccccc2)c2ccccc2C[C@]12N=C(c1ccc(OCCCO)cc1)O[C@@H]2c1ccccc1,0.227,0.335,0.0605,-0.122,1.15,0.333,1.23,-0.253 (inactive),0.734,0.0053,1.48,2.51 (inactive),0.762 (inactive),4.39 (inactive),3.12,0.568 (inactive),0.225,0.83,1.09,-0.164
COC(=O)[C@H](Cc1ccc(O)cc1)N[C@@H](/C=C/C1CC1)[C@H](O)Cc1ccccc1,-0.262,0.396,-0.187,0.154,0.023,-0.721,-0.776,-0.269 (inactive),-0.437,-0.0994,0.308,0.687 (inactive),-0.813 (inactive),0.0393 (inactive),-0.243,-0.732 (inactive),-0.251,-0.0001,-0.0155,-0.0828
O=C1[C@@H]2[C@@H](CC(COc3ccccc3)=C([C@H](O)CCc3ccccc3)[C@@H]2CO)C(=O)N1Cc1ccccc1,-0.379,0.364,-0.187,0.0395,0.719,0.433,1.01,-0.643 (inactive),0.391,0.0176,1.08,0.77 (inactive),0.369 (inactive),3.2 (inactive),1.39,0.707 (inactive),-0.176,0.127,0.453,-0.0828
CN1C(=O)C2C(C1=O)C1C=C(c3ccc(CO)cc3)C2C(C2CC2)N1C (stereo not given),-0.23,0.388,-0.0932,0.0656,-0.337,1.16,0.811,0.0916 (inactive),-0.176,0.0749,-0.346,0.724 (inactive),-1.36 (inactive),2.59 (inactive),0.956,0.689 (inactive),-0.209,0.102,-0.414,-0.229
